Measured values taken from PubChem BioAssay AID1376 (SRMLSC, 2008).
Screen size: about 220,000 compounds; about 530 (0.24%) were called active. This excerpt belongs to a sample that is enriched for actives. Measured potencies and affinities stand elsewhere. Unmarked numbers belong to inactive results. Cut-off read from the data, not from the text of the source: active = inhibition above about 13%; inconclusive = no clear call, values can overlap the other calls; inactive = below that.

These compounds were tested against Bifunctional protein GlmU (Mycobacterium tuberculosis (strain ATCC 25618 / H37Rv)) (UniProt P9WMN3) (assay: inhibition of mycobacterial GlmU enzyme – biochemical, glucosamine-1-phosphate acetyltransferase (AID 1376;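 note: 0% = complete reaction with vehicle and 100% = reaction without substrate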)). Details: M. tuberculosis GlmU acetyltransferase enzyme assay; active compounds read high;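 tested at 30 µM in the primary screen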.
Bifunctional protein GlmU (Mycobacterium tuberculosis (strain ATCC 25618 / H37Rv)), sequence (P9WMN3 whole entry, looked up): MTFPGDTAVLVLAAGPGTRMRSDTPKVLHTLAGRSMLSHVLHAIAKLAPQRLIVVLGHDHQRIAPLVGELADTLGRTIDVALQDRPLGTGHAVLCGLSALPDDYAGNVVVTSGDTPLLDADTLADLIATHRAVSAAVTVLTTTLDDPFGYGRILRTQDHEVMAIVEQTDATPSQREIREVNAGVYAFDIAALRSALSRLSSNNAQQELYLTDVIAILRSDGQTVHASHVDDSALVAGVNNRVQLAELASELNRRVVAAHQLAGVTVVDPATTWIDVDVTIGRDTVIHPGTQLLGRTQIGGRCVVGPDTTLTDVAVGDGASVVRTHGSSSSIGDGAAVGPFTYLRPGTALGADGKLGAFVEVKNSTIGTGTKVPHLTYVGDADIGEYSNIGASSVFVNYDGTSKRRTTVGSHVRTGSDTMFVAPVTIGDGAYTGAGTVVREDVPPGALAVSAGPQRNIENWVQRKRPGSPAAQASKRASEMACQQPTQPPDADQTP

Going from `CSc1ccc(CNc2nnnn2C)cc1` to `Cc1cc(C)c(C#N)c(SCC(=O)c2ccccc2)n1`, the inhibition rises from -1.37% to 2%.

Compared with `COC(=O)C1(CO)NC(c2cccs2)C2C(=O)N(c3ccccc3)C(=O)C21` (stereo not drawn), `O=C1NC(=O)N(c2ccccc2)C(=O)/C1=C\c1ccc([N+](=O)[O-])o1` is higher in inhibition: -2.08% for the first, 16.7% for the second.

Going from `COc1ccc(CN2C(=O)NC(=O)/C(=C\c3ccco3)C2=O)cc1` to `COc1ccc(CN2C(=O)NC(=O)/C(=C/c3ccc([N+](=O)[O-])s3)C2=O)cc1`, the inhibition falls from 8.39% to 6.92%.

Compared with `Cc1ccc(N2C(=O)NC(=O)/C(=C\c3ccc([N+](=O)[O-])o3)C2=O)cc1`, `O=C1CN(/N=C/c2ccc([N+](=O)[O-])o2)C(=O)N1` is lower in inhibition: 12.4% for the first, 0.61% for the second.

Going from `Cc1cc([N+](=O)[O-])ccc1N=Nc1c(N)[nH]n(-c2ccccc2)c1=O` to `Cc1ccccc1/C=C1\SC(=S)N(/N=C/c2cc([N+](=O)[O-])ccc2O)C1=O`, the inhibition rises from -3.05% to -0.74%.

Going from `Cc1c(NC(=O)c2ccc(S(=O)(=O)N(C)c3ccccc3)cc2)c(=O)n(-c2ccccc2)n1C` to `COc1ccc(-c2c3c(=O)n(C)c(=O)n(C)c3cn2-c2ccccc2)cc1`, the inhibition rises from -6.06% to -0.39%.

Going from `COc1ccc(C(C(=O)NC(C)(C)C)N(Cc2ccc(C)cc2)C(=O)CCC(=O)Nc2cc(C)on2)cc1` (stereo not drawn) to `CCC(C)(C)NC(=O)C(c1ccc(OC)cc1)N(CC1CCCO1)C(=O)CCC(=O)Nc1cc(C)on1` (stereo not drawn), the inhibition rises from 5.39% to 5.67%.

First: COc1cc2nc(C3CCC3)n(NC(=O)C3CCC(OC)CC3)c(=O)c2cc1OC (stereo not drawn)
Second: COc1cc2c(cc1OC)C(SC)=NC1(CCCC1)C2
The inhibition of the first is lower: 0.09% for the first, 2.45% for the second.

Going from `C=CC1CN2CCC1CC2c1[nH]c2ccccc2c1CCO` (stereo not drawn) to `CN(C)CC(C)(C)CN=Cc1c(O)[nH]c2ccccc12`, the inhibition falls from -1.33% to -4.17%.

Compared with `NS(=O)(=O)c1cc(C(=O)OCC(=O)NC2CC2)ccc1Cl`, `CC1CCC(NC(=O)c2ccc(/C=C3\Oc4ccccc4N(C)C3=O)cc2)CC1` (stereo not drawn) is lower in inhibition: 0.47% for the first, -2.49% for the second.

Going from `O=[N+]([O-])c1ccc2c(c1)C(N1CCOCC1)/C(=C/COc1ccc(Cl)cc1Cl)O2` (stereo not drawn) to `O=C1/C(=C/c2cccc(Br)c2)SC(=S)N1/N=C/c1cc([N+](=O)[O-])ccc1O`, the inhibition falls from -0.92% to -5.24%.

Going from `COC(=O)c1oc2c(c1C)C1(CCC2)SCCS1` to `Cc1cccc(N2CCN(C(=O)N3CCCCC3)CC2)c1C`, the inhibition rises from -1.66% to 4.08%.

First: COc1ccc(OC)c2c1C(=O)c1ccccc1C2=O
Second: COc1ccc(N)c2c1C(=O)c1ccccc1C2=O
The inhibition of the first is lower: 1.18% for the first, 11.8% for the second.

First: O=C(O)/C=C/c1ccc([N+](=O)[O-])o1
Second: O=c1[nH]c(/C=C/c2cccnc2)c([N+](=O)[O-])c(=O)[nH]1
The inhibition of the first is higher: -1.44% for the first, -1.57% for the second.

Compared with `Cc1ccc(C2=N/C(=C\N(C)C)C(=O)O2)cc1`, `Cc1cc(C)c(C#N)c(SCC(=O)c2cccs2)n1` is higher in inhibition: 1.44% for the first, 3.22% for the second.

Going from `O=C(O)C1C2C=CC(C3CC23)C1C(=O)O` (stereo not drawn) to `O=C(O)C1C2C=CC(C2)C1C(=O)N1CCOCC1` (stereo not drawn), the inhibition falls from 1.12% to -2.63%.

Going from `COc1cc(/C=N/n2c(-c3n[nH]c4c3CCC4)n[nH]c2=S)cc(OC)c1O` to `COc1cc(/C=N/n2c(-c3n[nH]c4c3CCC4)n[nH]c2=S)ccc1O`, the inhibition rises from 0.14% to 1.56%.

Going from `Cc1cc(C(=O)O)c(CSCc2cc(C(=O)O)oc2C)o1` to `COC(=O)CCN(C(=O)c1cc([N+](=O)[O-])cc([N+](=O)[O-])c1)c1ccccn1`, the inhibition rises from 2.24% to 9.11%.

Compared with `COc1cc2c(cc1OC)C(SC)=NC(C)(C)C2`, `COc1ccc(CCn2c(-c3cc([N+](=O)[O-])cc([N+](=O)[O-])c3)nc3nc4ccccc4nc32)cc1OC` is lower in inhibition: 8.72% for the first, 1.37% for the second.

Compared with `Cc1cccc(C)c1N1CCN(C(=O)N2CCOCC2)CC1`, `CC1CCN(CCc2nc3cc(NC(=O)Nc4ccccc4)ccc3n2C)CC1` is lower in inhibition: 1.63% for the first, -2.61% for the second.

Going from `COc1ccc(-c2c3c(=O)n(C)c(=O)n(C)c3cn2-c2ccc(O)cc2)cc1` to `CCc1nnc(NC(=O)C2CCCN(S(=O)(=O)c3ccc(OC)cc3)C2)s1` (stereo not drawn), the inhibition falls from -0.66% to -3.09%.

With `COC(=O)CCN(C(=O)c1cccc([N+](=O)[O-])c1)c1ccccn1` the inhibition was 2.81%.

For `COc1ccc(CN2C(=O)NC(=O)/C(=C/c3ccc([N+](=O)[O-])o3)C2=O)cc1`, the inhibition was 19.9% (active).
In the case of `COc1ccc(C(C(=O)NC(C)(C)C)N(CC2CCCO2)C(=O)CCC(=O)Nc2cc(C)on2)cc1` (stereo not drawn), the inhibition is reported as 16.9% (active).
`COc1ccc(OC)c2c1C(=O)C(Cl)=C(Cl)C2=O` was tested, and the inhibition was 15.7% (active).
`Cc1ccc(/C=C2\SC(=S)N(/N=C/c3cc([N+](=O)[O-])ccc3O)C2=O)o1` was tested, and the inhibition was 46.9% (active).
`COc1ccc(/C=N/n2c(-c3n[nH]c4c3CCC4)n[nH]c2=S)cc1OC` was tested, and the inhibition was 14.3% (active).
With `COc1cc2c(cc1O)C(SC)=NC(C)(C)C2` the inhibition was 14.9% (active).
For `Cc1cccc(N2CCN(C(=O)N3CCOCC3)CC2)c1C`, the inhibition was 13.8% (active).
`COc1ccc(-c2c3c(=O)n(C)c(=O)n(C)c3cn2-c2cccc(OC)c2)cc1` was tested, and the inhibition was 14% (active).
`Cc1cc(C)c(C#N)c(SCC(=O)c2ccc(Cl)cc2Cl)n1` was tested, and the inhibition was 14.2% (active).
`COC(=O)CCN(C(=O)c1ccc([N+](=O)[O-])cc1)c1ccccn1` was tested, and the inhibition was 13.6% (active).
